This is one part of a sample in which hits are shown more often than they occur.
ST2 IL33 inh = blocks human ST2 binding to IL-33; Q01638; AlphaLISA ST2-Fc/biotin-IL-33 interaction, 1 h; inhibition, % for hits at 17 µM; hit rate 2.3% among 78,000; in the data active = inhibition above about 30%
Target sequence (Q01638 whole entry, looked up): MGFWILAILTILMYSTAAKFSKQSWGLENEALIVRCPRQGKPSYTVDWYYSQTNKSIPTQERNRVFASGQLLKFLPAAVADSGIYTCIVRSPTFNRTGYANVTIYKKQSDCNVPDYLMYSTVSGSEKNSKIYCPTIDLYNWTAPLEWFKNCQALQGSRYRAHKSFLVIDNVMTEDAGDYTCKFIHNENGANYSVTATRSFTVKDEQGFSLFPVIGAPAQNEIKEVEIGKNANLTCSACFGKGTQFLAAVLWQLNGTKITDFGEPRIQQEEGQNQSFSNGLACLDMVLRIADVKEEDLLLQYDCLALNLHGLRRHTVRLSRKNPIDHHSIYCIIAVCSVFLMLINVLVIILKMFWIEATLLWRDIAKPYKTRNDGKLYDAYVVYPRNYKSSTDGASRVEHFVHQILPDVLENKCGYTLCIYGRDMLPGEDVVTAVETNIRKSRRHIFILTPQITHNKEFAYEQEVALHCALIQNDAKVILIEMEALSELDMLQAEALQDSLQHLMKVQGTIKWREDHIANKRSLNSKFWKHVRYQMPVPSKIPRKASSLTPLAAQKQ
Large screens that a line does not name were inactive; ! = repeats disagree.

CCOC(=O)C1=C(C)Nc2ncnn2C1c1ccc(OCc2ccccc2)cc1 (configuration not stated)	none
C=CCN(CC=C)C(=O)c1ccc(OC)c(OC)c1	none
CC(C)(C)n1cnc2cc(NCc3ccncc3)ccc21	none
O=[N+]([O-])c1ccc(C2Nc3cc(Cl)cc(Cl)c3C3C=CCC32)cc1 (configuration not stated)	ST2 IL33 inh 32.0%
CCN(CC)c1ccc(C=Nc2ccc([N+](=O)[O-])cc2OC)c(O)c1	none
O=C(Nc1cnn(Cc2ccc(F)cc2)c1)c1cc(-c2ccc(Cl)c(Cl)c2)on1	none
N#Cc1cc([N+](=O)[O-])cnc1NCCO	none
CC(=O)Nc1ccc(OCc2ccccc2)cc1	none
O=C(Nc1cccc(S(=O)(=O)c2cccc(NC(=O)c3ccco3)c2)c1)c1ccco1	none
CCCOc1ccc(-c2nc3s/c(=C\c4ccc(OC)cc4)c(=O)n3n2)cc1	none
O=C1C2C(C(=O)N1c1ccccc1Cl)[C@H]1C=C[C@@H]2CC1 (some centres not stated)	none
Oc1ccccc1C1=Nc2ccccc2N=C(c2cccc(F)c2)C1	ST2 IL33 inh 30%
Cc1ccc(S(=O)(=O)N2CCN(c3ccccc3)CC2)cc1	none
CN1CCN([C@@H]2[C@H](O)[C@H](CO)O[C@@H]2CNC(=O)c2cccc(F)c2)CC1	ST2 IL33 inh 32%
CC(Sc1nc2c(c(=O)n(C)c(=O)n2C)n1Cc1cccc(Cl)c1)C(=O)O (configuration not stated)	none
Fc1ccc(C2=NN(c3ccccc3)C(c3ccco3)C2)cc1 (configuration not stated)	ST2 IL33 inh 45%
Cc1ccc(N(CC(=O)Nc2cccc(F)c2)S(C)(=O)=O)c(C)c1	none
COc1ccc(Br)c(C2Oc3nc(SC)nnc3-c3ccccc3N2C(C)=O)c1 (configuration not stated)	none
CCCCOc1ccccc1NC(=O)c1cncc(Br)c1	none
Cc1ccc(C2=N/C(=C\C(Br)=C\c3ccccc3)C(=O)O2)cc1[N+](=O)[O-]	none
Cc1c(C(=O)NCCC(C)C)oc2ccc(S(=O)(=O)N3CCCCCC3)cc12	none
Cc1cc2nc(CSc3cccc(Cl)c3)cc(=O)n2o1	none
CNCc1cc(-c2ccc(OC)c(Cl)c2)ccc1OC	none
O=C(NCc1cccs1)c1cc(-c2ccc(Cl)s2)nc2ccccc12	ST2 IL33 inh 30%!
COc1ccc(S(N)(=O)=O)cc1	none
O=C(NCc1ccco1)c1cc(=O)[nH]c2ccc(S(=O)(=O)N3CCCC3)cc12	none
O=C(c1ccccc1Br)N1N=C(c2ccc(Br)cc2)CC1c1ccco1 (configuration not stated)	none
O=C(c1ccc([N+](=O)[O-])cc1)N1CCN(c2ccccc2F)CC1	none
O=C1CCC(C(=O)N2CCC(C(=O)N3CCCC3)CC2)CN1CC1CCCCC1 (configuration not stated)	none
CCc1ccc(C2=C/C(=C/c3cc(OC)ccc3OC)C(=O)O2)cc1	ST2 IL33 inh 38%
N#Cc1nc(-c2ccc(F)cc2)oc1N1CCOCC1	none
O=C(O)c1cc(-c2ccc3c(c2)OCCO3)cc(S(=O)(=O)N2CCCC2)c1	none
Cc1cc(C)nc(SCC(=O)Nc2ccc(OC(F)(F)Cl)cc2)n1	none
COc1ccc(C2=Cc3cc(OC)c(OC)cc3/C(=C/c3ccccc3)O2)cc1	none
O=C(Cc1ccccc1[N+](=O)[O-])N1CCN(c2ccccn2)CC1	none
C=CCn1cc(CNCc2ccccc2-n2ccnc2C)c(C)n1	none
O=C(Nc1ccc(Cl)cn1)c1cc(F)c(F)cc1Cl	none
CCCOc1ccc(C2Oc3ccc(Br)cc3C=C2[N+](=O)[O-])cc1OC (configuration not stated)	ST2 IL33 inh 44%
COc1ccc(NC(=O)C(Cc2ccccc2)N2C(=O)c3ccccc3C2=O)cc1 (configuration not stated)	none
O=C(CSc1nc2c([nH]c3ccccc32)c(=O)n1-c1cccc(Cl)c1)N1CCOCC1	ST2 IL33 inh 35%
CCN(CC)c1ccc(N=Cc2ccccc2O)cc1	ST2 IL33 inh 79.0%
Cc1ccc(/C=C(/C#N)c2nc(-c3ccc(Cl)c(Cl)c3)cs2)o1	none
O=[N+]([O-])c1ccc(S(=O)(=O)c2nc3ccccc3s2)c(Cl)c1	ST2 IL33 inh 54%
CN(C)c1ccc(CNc2ccc3c(c2)ncn3C(C)(C)C)cc1	ST2 IL33 inh 33.0%
Cc1cc(N2C(=O)c3ccc([N+](=O)[O-])cc3C2=O)no1	none
CCOC(=O)C1(CCOc2ccccc2)CCN(Cc2c[nH]c3ccccc23)CC1	none
CCN(CCN1CCCCC1)C(=O)C1CCCN1C(N)=O (configuration not stated)	none
COc1ccccc1/C=C/C1=NC(=C\C(Cl)=C\c2ccccc2)/C(=O)O1	none
Cc1ccccc1-c1nc2cc(NC(=O)CC(C)C)ccc2o1	none
CCCC1COCCN1Cc1ccc(C(=O)Nc2c(C)cnn2C)cc1 (configuration not stated)	none
O=C(Nc1ccc(F)cc1F)N1CCN(c2ccccc2F)CC1	none
Cc1cc(C)c(S(=O)(=O)N2CCCC2=O)c(C)c1	none
O=C(Nc1ccccc1F)c1ccc2nc(-c3ccco3)c(-c3ccco3)nc2c1	none

Assay outcomes as filed in PubChem.
